Only some compounds are listed: those with a hit (about 4.2% of all), similar ones and a draw of the others.
PfHsp90 set2: growth inhibition of yeast expressing Plasmodium Hsp90. S. cerevisiae expressing PfHsp90, BacTiter-Glo ATP, 48 h; yeast lacking PDR1 and PDR3 efflux regulators. inhibition, % at 9.4 µM. 310,000 tested, 0.32% active. AID 504621;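 active = every replicate shows inhibition above about 80%, whatever the replicate mean, limit read from the data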;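 also: 0% = DMSO neutral controls and 100% = 20 µM radicicol positive controls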
NALP1 yeast inh: inhibitors of NALP1 inflammasome in yeast | S. cerevisiae NALP1/ASC/caspase-1 growth, X-gal OD620, 72 h | 280,000 tested, 0.61% active | inhibition, % at 10 µM; in the data active = inhibition mostly above about 24%, no sharp cut-off; inactive = mostly below about 32%
tim10-1 inh: inhibits growth of tim10-1 mutant yeast | 330,000 tested, 2.2% active | S. cerevisiae tim10-1 ts strain growth, BacTiter-Glo, 24 h | inhibition, % at 20 µM;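 active = inhibition of at least 40%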;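 also: mutant grown at 25 °C; 0% = DMSO wells with yeast and 100% = wells holding no yeast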
tim23-1 inh: inhibits growth of tim23-1 mutant yeast; 330,000 tested, 1.3% active; AID 463212; S. cerevisiae tim23-1 growth, BacTiter-Glo luminescence, 24 h; inhibition, % at 20 µM;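 active = growth inhibition of the mutant yeast at or above 50%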;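 also: temperature-sensitive mutant grown at 25 °C; plate controls were DMSO-treated mutant yeast for no effect and medium wells lacking yeast for full effect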
NALP3 yeast inh: inhibitors of NALP3 inflammasome in yeast | 330,000 tested, 0.39% active | Yeast reconstituted NLRP3/ASC/caspase-1, beta-gal luminescence, 24 h | inhibition, % at 10 µM | AID 2825;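 active = inhibition of 50% or more; inactive = inhibition below 50%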;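 also: plate controls were induced DMSO wells for no effect and uninduced yeast grown without galactose for full effect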
TIM10 inh: TIM10 yeast growth inhibition. 330,000 tested, 1.4% active. S. cerevisiae TIM10 strain growth, BacTiter-Glo luminescence, 24 h. inhibition, % at 10 µM. AID 463195;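 active = inhibition of 40% or more at the single tested concentration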;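 also: wild-type TIM10 isogenic control strain grown at permissive 25 °C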
tim10-1 conf: confirmation of tim10-1 mutant yeast growth inhibitors. shares compounds with tim10-1 inh. S. cerevisiae tim10-1 ts strain growth, BacTiter-Glo, 24 h. inhibition, % at 20 µM. 7,400 tested, 56% active;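 active = inhibition of yeast growth at or above a set limit in either of two repeat tests at 20 µM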;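 also: tim10-1 mutant grown at permissive 25 °C to find synthetic lethal compounds; 0% = DMSO yeast wells and 100% = medium wells without yeast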
* marks the source's active call; other numbers are inactive results; nt = no result given.

SMILES	PfHsp90 set2	NALP1 yeast inh	tim10-1 inh	tim23-1 inh	NALP3 yeast inh	TIM10 inh	tim10-1 conf
O=C(N/C(=C/c1ccco1)C(=O)N1CCCC1)c1cccs1	-26	6	15	5	17	3	nt
S=C(Nc1ccccc1)N1N=CCC1c1ccccc1 (centres undefined)	-25	4	46*	22	6	12	25
O=S(=O)(NCc1cccnc1)c1ccc(Cl)c2ccccc12	5	13	26	12	9	-11	nt
CCOC(=O)C1=CN(Cc2ccco2)S(=O)(=O)NC1CC (centres undefined)	13	nt	15	30	nt	-5	nt
CC(Oc1ccccc1F)C(=O)NC1CCS(=O)(=O)C1 (centres undefined)	-5	-4	-3	3	12	2	nt
Cc1noc(C)c1COc1ccccc1C(=O)N(C)Cc1ccc(C(C)(C)C)cc1	nt	nt	42*	49	-2	17	20
CN(C)CCCN(C(=O)c1ccc(C(=O)c2ccccc2)cc1)c1nc2ccc(F)cc2s1	-11	30	49*	16	17	35	4
CCn1c(SC(C)C)nnc1-c1cc(-c2ccccc2)sc1N	nt	15	46*	39	28	39	38*
CCOC1(OCC)N=C(N)C2(C#N)C(c3cccc(C)c3)C12C#N (centres undefined)	17	2	2	3	-6	8	nt
CCOc1cccc(-c2nnc3sc(C4CCCCC4)nn23)c1	-20	-15	41*	40	-20	31	13
Cc1nnnn1/C(=C\c1ccccc1)C(=O)OCC(=O)NC(C)(C)C	18	nt	45*	45	16	31	34*
Cc1ccc(Oc2nnc(-c3cccs3)c3ccccc23)cc1	-13	15	14	15	5	-5	nt
COc1cccc(NC(=O)Nc2cc(C)ccc2OC)c1	-10	1	40*	36	36	38	29
CN(C)CCC(c1ccc(Cl)cc1)c1ccccn1 (centres undefined)	10	5	-2	0	-4	-8	nt
CN(/N=C/c1ccc([N+](=O)[O-])o1)c1ccccc1	24	5	52*	37	36	34	41*
CCC(NCc1cccnc1)c1ccc(OC)c(OC)c1 (centres undefined)	3	nt	nt	nt	nt	nt	nt
Cc1sc(NC(=O)c2ccco2)c(CN2CCN(c3ccc(F)cc3)CC2)c1C	-50	3	5	0	25	6	nt
COc1cc(C(=O)O/N=C2/C=C(C)C(=O)C=C2C)cc(OC)c1OC	16	nt	37	33	-1	30	nt
COc1ccc(C(=O)Nc2cc(C(F)(F)F)ccc2-n2cncn2)cc1	0	6	25	11	14	-16	nt
CCOc1cccc(C(=O)NC(=S)NCc2cccnc2)c1	-28	16	13	25	11	5	nt
Cc1ccc(C)c(CSc2nnc(-c3ccccn3)n2N)c1	14	18	44*	30	22	22	30
Cc1ccc(S(=O)(=O)NCCC(=O)NCC(=O)Nc2c(C)cccc2C)cc1C	nt	nt	6	16	21	-4	nt
CN(C)c1ccc(CNS(=O)(=O)c2ccc3c(c2)C(C)(C)C(=O)N3C)cc1	2	33	4	12	11	12	nt
COc1ccc(N2CCN(c3cc(C)nc4ccc(OC)cc34)CC2)cc1	9	32	43*	25	22	13	8
CCC(C)(C)NC(=O)CN(Cc1ccc(OC)cc1)C(=O)CCC(=O)Nc1nccs1	14	-2	26	19	7	-4	nt
COc1cc(/C=N/NC(=O)c2nnn(-c3nonc3N)c2C(C)C)ccc1OCc1ccc(F)cc1	-7	2	43*	4	19	9	-1
COc1ccccc1NC(=O)C(C)OC(=O)/C=C/c1ccc2ccccc2n1 (centres undefined)	5	nt	52*	46	9	14	30*
O=C(CN1C(=O)C2C3c4ccccc4C(c4ccccc43)C2C1=O)Nc1cccc(C(=O)O)c1 (centres undefined)	1	20	13	2	-8	-4	nt
O=C(CCNC(=O)N1CCn2c1nc1ccccc12)NCc1ccccc1Cl	8	22	11	-9	4	4	nt
